Screening data as filed in PubChem BioAssay.
Pemphigus Ab inh = inhibitors of pemphigus antibody binding to human desmoglein-3; P32926; DSG3-coupled beads, scFv-anti-DSG3-GFP binding, flow cytometry; hits give low values; AID 588358; 310,000 tested, 0.48% active; binding (percent of control), % at 10 µM;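 active = binding more than 3 SD below its plate's average and above zero; inconclusive = below that plate limit but binding exactly zero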;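 note: hits lower antibody fragment binding to DSG3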
NTR1 ag = NTR1 (human) agonism | P30989 | NTR1-U2OS beta-arrestin-GFP spot imaging, agonist mode | activation, % at 20 µM | 330,000 tested, 0.17% active | AID 493036;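 active = activation at or above 40% of the spot to cytoplasm intensity ratio, with at least 20 cells analyzed; inconclusive = wells under 20 cells, flagged as cytotoxic or low count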
Target sequence (P30989 whole entry, looked up): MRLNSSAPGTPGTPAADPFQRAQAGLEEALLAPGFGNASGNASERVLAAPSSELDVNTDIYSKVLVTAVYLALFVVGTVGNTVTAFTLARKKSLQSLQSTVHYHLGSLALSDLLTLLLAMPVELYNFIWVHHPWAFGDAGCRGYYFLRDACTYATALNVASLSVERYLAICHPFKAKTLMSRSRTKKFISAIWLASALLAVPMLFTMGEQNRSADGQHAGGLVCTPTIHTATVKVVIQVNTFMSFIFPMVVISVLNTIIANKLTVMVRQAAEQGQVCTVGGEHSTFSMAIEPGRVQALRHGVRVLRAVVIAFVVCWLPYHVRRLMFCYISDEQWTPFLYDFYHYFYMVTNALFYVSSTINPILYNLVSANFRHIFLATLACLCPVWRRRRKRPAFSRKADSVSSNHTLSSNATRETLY
AI-2 QS modul = Vibrio harveyi AI-2 quorum sensing modulation; Vibrio harveyi JMH597 AI-2 luminescence/OD600 ratio, 9 h; hits give low values; strain lacks LuxN and CqsS sensors; 0 = neutral-control median; activity change, % at 7.5 µM; 300,000 tested, 0.4% active; in the data active = activity change below about -75%, passing the limit was not always enough; inconclusive = no clear call, values can overlap the other calls;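 note: luminescence divided by OD600 gain over 9 h not by final OD600 alone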
VLA-4 inh = inhibition in a human VLA-4 binding assay; P13612; VLA-4 expressing cells, ligand binding flow cytometry; inhibition, % (about 7 µM as worked out from the volumes in the protocol); 330,000 tested, 0.2% active; in the data active = inhibition above about 50%
NTR1 ag confirm = NTR1 (human) agonism, confirmed. shares compounds with NTR1 ag. NTR1-U2OS beta-arrestin-GFP translocation imaging. activation, % at 20 µM. 480 tested, 38% active;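 active = mean activation at 20 µM of at least 40%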
A number is an active result; 0 = inactive; ? = inconclusive; - = no result given. This is a sample that favours compounds with a hit; in the whole collection about 1.1% have one here.

SMILES	Pemphigus Ab inh	NTR1 ag	AI-2 QS modul	VLA-4 inh	NTR1 ag confirm
Fc1ccc(-n2nnnc2-c2cnc(-c3cccs3)nc2C(F)(F)F)cc1	-	49	0	0	67
C[C@H](NC(=O)c1[nH]cnc1C(=O)Nc1ccc(Cl)cc1)c1ccccc1	0	51	-	0	0
COC1CC(NC(C)=O)C(OC(=O)c2ccccc2)C(CBr)O1 (stereo unspecified)	0	-	-	-	-
CC(=O)Oc1ccc(Cl)cc1CN(C(C)=O)C1CCCCC1	0	-	-	-	-
Cc1ccccc1-n1nc(C(=O)c2cccs2)cc(-c2nc3ccccc3[nH]2)c1=N	-	55	0	0	0
COCOCCn1cc(CN2CCS(=O)(=O)N(Cc3ccc(-c4ccc(Cl)nc4)cc3)C(C(C)C)C2=O)nn1 (stereo unspecified)	0	-	-	-	-
CCCCOc1ccc(CSC(=N)N)cc1Cl	0	50	0	0	0
CC1CCN(C(=O)COC(=O)c2ccccc2NCCO)CC1	0	-	-	-	-
O=[N+]([O-])c1ccc(-c2cnc(SC(c3ccccc3)c3ccccc3)[nH]2)cc1	0	54	0	0	0
COC(=O)c1c(C)[nH]c(C(=O)COC(=O)CCNS(=O)(=O)c2cccc(C(F)(F)F)c2)c1C	0	0	-	0	-
Cc1ccc(C(=O)/C=C/C(=O)c2ccc(C)cc2)cc1	0	42	0	69	73
C[C@@H]1CC=C[C@H]2[C@H]1C(=O)N(Cc1ccccc1)[C@H]2c1ccc2ccccc2c1Br	0	43	0	-	0
CCN(C(=O)COC(=O)c1oc2ccccc2c1C)c1c(N)n(Cc2ccccc2)c(=O)[nH]c1=O	0	0	-	0	-
COc1ccc(C2C3=C(Nc4ncnn42)c2ccccc2CCC3)cc1 (stereo unspecified)	0	0	0	0	-
Cn1cc([N+](=O)[O-])c(C(=O)Nc2nc(-c3ccc(Cl)cc3)cs2)n1	-	49	0	0	71
COc1cccc(/C=C/C(=O)c2ccc(C)c([N+](=O)[O-])c2)c1	0	66	0	0	0
CCN(CC)c1ccc2c(O)cc(=O)oc2c1	0	0	0	0	-
CCn1ccc(C(=O)Nc2ccc3c(c2)CCC3)n1	0	0	0	0	-
COc1ccc(CN2C(=O)C(CC(=O)NC3CCCCC3)CC(C(=O)N(C(C)C)C(C)C)=C2C)cc1 (stereo unspecified)	0	-	-	-	-
Cc1cccc(N2CCN(C(=O)C3CCN(c4ncnc5c4nc4n5CCCCC4)CC3)CC2C)c1 (stereo unspecified)	0	55	-	0	0
CCN(CC)C(=O)Cn1cc([N+](=O)[O-])cc1[N+](=O)[O-]	0	-	-	-	-
O=C(CN1C(=O)C2CC=CCC2C1=O)Nc1ccc(F)cc1F (stereo unspecified)	-	0	-	0	-
Cn1c2ccccc2c(=O)c2ccc(NCCc3cccs3)cc21	0	0	-	0	-
CC[C@@H](C(=O)[C@@H](C)[C@@H](O)[C@H](C)CCc1ccc(C)c(O)c1C(=O)O)[C@H]1O[C@](CC)([C@H]2CC[C@](O)(CC)[C@H](C)O2)C[C@@H]1C	0	53	0	0	62
COCCCn1c(=NC(=O)c2ccccc2)c(C#N)cc2c(=O)n3cccc(C)c3nc21	0	50	0	0	0
SMILES	Pemphigus Ab inh	NTR1 ag	AI-2 QS modul	VLA-4 inh	NTR1 ag confirm
COc1cccc(CNC(=O)c2cc(COc3c(F)cccc3F)on2)c1	0	0	0	0	-
COc1ccc(-c2sc3cc(OC)c(OC)cc3c2-c2ccc(O)cc2)cc1	0	51	-	0	0
O=C(Nc1ccc(Cl)cc1)/C(=C/c1cccc(O)c1)c1nc2ccccc2s1	0	49	0	0	56
O=C(CN(C(=O)c1csnn1)c1cccc(F)c1)NCc1ccc2c(c1)OCO2	0	0	0	0	-
COC(=O)c1ccc(/C=C/C(=O)OCC(=O)Nc2sccc2C(N)=O)cc1	0	45	-	0	77
CCCCN1CC(O)=C(c2nc(-c3ccc(Br)cc3)cs2)C1=N	0	0	0	0	-
O=C(Nc1ccc(Cl)c(C(F)(F)F)c1)NC1CC2CCCC(C1)N2Cc1ccccc1 (stereo unspecified)	-	44	0	0	0
c1ccc(CNc2c(-c3cccc(SC4CCCCC4)c3)nc3ccccn23)cc1	0	40	-	0	0
COc1ccc(C=C2C=C(C(C)(C)C)C(=O)C(C(C)(C)C)=C2)cc1OC	0	41	0	0	0
CCN1CCN(c2ccc(NC(=O)CC3OC(=O)c4ccccc43)cc2C)CC1 (stereo unspecified)	0	-	-	-	-
CC(=O)Nc1ccc(S(=O)(=O)NCCC(=O)NCc2ccco2)cc1	0	-	-	-	-
c1ccc(N(c2ccccc2)c2nc(N3CCCC3)nc(-n3ccnc3)n2)cc1	-	48	0	0	0
O=C(COC(=O)c1ccccc1O)NC12CC3CC(CC(C3)C1)C2	-	0	-	0	-
C[C@@H]1CN([C@@H](C)CO)C(=O)CCCn2nncc2CO[C@H]1CN(C)S(=O)(=O)c1ccc(-c2ccccc2)cc1	0	-	-	-	-
O=C1c2ccc(Cl)cc2S(=O)(=O)c2cccc(C(=O)N3CCC(Cc4ccccc4)CC3)c21	0	52	-	0	80
CCc1cc(-c2n[nH]c(C)c2Oc2ccc(C(C)C)cc2)c(O)cc1O	0	64	0	0	0
Cc1ccc2[nH]c(C)c(/C=N/Nc3nc4ccccc4s3)c2c1	0	41	0	0	0
O=C(NCc1ccccc1Cl)c1ccc(Br)o1	0	0	0	0	-
CCN(C(=O)COC(=O)/C=C/c1nc2ccccc2s1)c1c(N)n(Cc2ccccc2)c(=O)[nH]c1=O	0	-	-	-	-
CC(=O)Nc1ccc(CCCCc2ccc(NC(C)=O)cc2)cc1	0	-	-	-	-
O=c1/c(=C\c2ccc(O)cc2)sc2nc(-c3ccccc3)c(-c3ccccc3)n12	0	46	0	0	0
Cc1cc(NC(=O)c2cccs2)n(-c2nc3ccccc3[nH]2)n1	0	0	0	0	-
O=C(OCC(=O)N1CCC(Cc2ccccc2)CC1)c1ccc(O)cc1	0	-	-	-	-
Cc1ccc(N2CCN(C(=O)C3CCCN(c4ncnc5c4nc4n5CCCCC4)C3)CC2)c(C)c1 (stereo unspecified)	0	73	0	0	0
OC(Cn1cncn1)(c1ccccc1)c1ccccc1	0	55	0	0	0
SMILES	Pemphigus Ab inh	NTR1 ag	AI-2 QS modul	VLA-4 inh	NTR1 ag confirm
Cc1ccc(C)c(C(=O)COC(=O)c2n[nH]c3ccccc23)c1	-	0	-	0	-
CN(Cc1ccc2nsnc2c1)C(=O)C1CCC(=O)N(CCc2ccccc2)C1 (stereo unspecified)	0	-	-	-	-
Cc1cnc(CNC(=O)C2CCC(=O)N(CCc3cccc(F)c3)C2)[nH]1 (stereo unspecified)	0	0	0	0	-
Cc1ccc(-c2nc(Nc3cccc(O)c3)c3ccccc3n2)cc1	0	57	0	0	44
Cc1cccc2sc(NNC(=O)c3cc(-c4cccs4)nc4ccccc34)nc12	0	40	0	0	0
CC(=O)c1ccc(C(=O)Nc2nnc(-c3ccc(Cl)cc3)o2)cc1	0	0	?	0	-
